SMILES strings stand for the structures. The whole screen tested about 58,000 compounds, of which about 3,400 (5.9%) were called active.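 How the source made its calls: active means luminescence count or its row- and column-corrected plate score outside the 99.7% band of the plate's sample wells, on either side; inactive means the rest.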 Many of the other results were omitted from the sample, so actives are more common in it than they were.

Sequence of D(1A) dopamine receptor (Homo sapiens) (P21728 whole entry, looked up): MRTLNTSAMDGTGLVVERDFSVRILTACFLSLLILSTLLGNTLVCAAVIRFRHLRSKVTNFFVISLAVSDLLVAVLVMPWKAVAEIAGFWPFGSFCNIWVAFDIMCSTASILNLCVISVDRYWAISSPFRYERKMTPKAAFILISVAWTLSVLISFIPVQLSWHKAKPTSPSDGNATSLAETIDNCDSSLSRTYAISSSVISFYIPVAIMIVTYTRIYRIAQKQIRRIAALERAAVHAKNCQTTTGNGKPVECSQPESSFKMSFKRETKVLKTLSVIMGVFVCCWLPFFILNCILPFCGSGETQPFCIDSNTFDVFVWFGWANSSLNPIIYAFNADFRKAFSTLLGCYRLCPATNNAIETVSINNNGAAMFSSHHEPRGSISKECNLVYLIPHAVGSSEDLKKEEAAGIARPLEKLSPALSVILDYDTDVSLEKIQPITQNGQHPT

This experiment has as its target D(1A) dopamine receptor (Homo sapiens) (UniProt P21728). Briefly: D1 CRE-luciferase signal change, two-sided – cell-based, HEK293 D1, dopamine EC30, D1 allosteric modulator project, primary screen (AID 641). The settings on record: dopamine EC30 potentiation, at 10 µM, actives deviate in either direction.
For `Cc1ccc(S(=O)(=O)C(C#N)c2nc3ccccc3nc2N2CCCC2)cc1C` (centres undefined), the B-score was 0.792 (inactive).

With `COc1cccc(NC(=O)Nc2nnc(N3CCCCC3C)s2)c1` (centres undefined), the B-score was -0.931 (inactive).

With `O=C(O)c1cc(S(=O)(=O)N2CCCCCC2)c(Cl)cc1Cl`, the B-score is -0.949 (inactive).

Regarding `O=C(CN1CCOCC1)Nc1c2c(nc3c1CCC3)CCC2`, the B-score is 2.06 (inactive).

For the compound `COC(=O)c1nc(NC(=O)c2ccc(Cl)cc2)n[nH]1`, the B-score is -0.0452 (inactive).

On to `CC(C)OCCCNc1ncnc2c1[nH]c1ccc(F)cc12`, for which the B-score was -3.37 (active).

Turning to `CCOC(=O)C1CCCN(C(=O)c2cncc(Br)c2)C1` (centres undefined), the B-score is 0.42 (inactive).

On to `CCCc1nc(N2CCN(C)CC2)c2sc(=S)n(-c3ccccc3)c2n1`, for which the B-score was 0.374 (inactive).

Take `Cn1c(/C(C#N)=C2/CCCCCN2)nc2ccccc21`: the B-score was 11.4 (active).

As to `CCOc1cc(CN2CCN(C(=O)CC(C)C)CC2)ccc1OC`, the B-score was 0.0601 (inactive).

Regarding `O=C1Nc2c(Br)cc(Br)cc2C1(O)N1CCOCC1` (centres undefined), the B-score was 0.955 (inactive).

Turning to `O=C(CN1C2CCC1CC(NC(=O)C1CC1)C2)NCc1ccccc1` (centres undefined), the B-score is 0.0586 (inactive).

For the compound `Cc1ccc2c(c1)N(CCCC(=O)NCc1cccnc1)C(=O)CO2`, the B-score is -0.742 (inactive).

Take `CCOC(=O)Cn1c(=O)oc2cc(S(=O)(=O)N(C)Cc3ccco3)ccc21`: the B-score is 0.239 (inactive).

As to `CC(C)(C)Oc1ncc(Br)c(OC(C)(C)C)n1`, the B-score was 0.0357 (inactive).

Consider `COc1ccc(OC)c(N=Cc2c(O)[nH]c3ccccc23)c1`, for which the B-score was 1.65 (inactive).

As for `CCOC(=O)c1cc(C)sc1NC(=O)C1CCC1`, the B-score was 7.64 (active).

For the compound `CC(C)C(=O)Nc1c(C(=O)c2ccc(F)cc2)oc2ccccc12`, the B-score was 1.66 (inactive).

Regarding `CCCOC(=O)CC1C(=O)NCCN1Cc1ccc(F)cc1` (centres undefined), the B-score was -0.0757 (inactive).

As to `Cc1ccc(C(CC(=O)O)Nc2nc(N3CCCCC3)nc(N3CCCCC3)n2)cc1` (centres undefined), the B-score is -0.363 (inactive).

As to `CCN1CCCC1CNc1ncnc2c1[nH]c1ccc(F)cc12` (centres undefined), the B-score was -0.311 (inactive).

As for `O=C(c1cc(-c2cccc(O)c2)on1)N1CCc2ccccc2C1`, the B-score was -0.88 (inactive).

For `N#Cc1nc(COc2ccc(-c3ccccc3)cc2)oc1NCc1cccnc1`, the B-score is -1.5 (inactive).

Consider `CCCN1CCN(CCCNC(=O)CN2C(=O)COc3ccccc32)CC1`, for which the B-score was -0.525 (inactive).

As to `COCCCNC(=O)c1c(F)c(F)c(F)c(F)c1F`, the B-score was -0.712 (inactive).

Take `CC12CN3CC(C)(CN(C1)C3c1ccc(Cl)cc1Cl)C2=O` (centres undefined): the B-score is -0.693 (inactive).

Consider `C=C1c2cc(CC)ccc2NC(=O)N1c1ccc(C)cc1`, for which the B-score is -1.84 (inactive).

Regarding `COc1ccc(OC)c(-n2cc3c(=O)n(C)c(=O)n(C)c3c2)c1`, the B-score was 1.9 (inactive).

On to `Cc1onc(-c2ccccc2)c1C(=O)Nc1ccccc1C#N`, for which the B-score is -4.73 (active).

As to `COC(CCN(C)C)(c1ccccc1)c1ccccc1`, the B-score is -0.765 (inactive).

As to `CCOc1ccc(-c2nnc3ccc(SC)nn23)cc1`, the B-score was -4.57 (active).

Take `COc1ccc(N2C(=O)C3CCCN3C2c2cc(OC)c(OC)cc2OC)cc1` (centres undefined): the B-score was 0.17 (inactive).

In the case of `CCOC(=O)c1ccc(Nc2cc(C)nc3nc(C)nn23)cc1`, the B-score was 0.18 (inactive).

Consider `COc1ccc(NC(=O)c2cccc(NC(=O)c3ccco3)c2)c(OC)c1`, for which the B-score was -0.0282 (inactive).

As to `COc1ccccc1Oc1ccc(S(=O)(=O)Nc2cccnc2)cc1`, the B-score was -1.35 (inactive).

For `CCn1c(SCC(=O)Nc2ccc3c(c2)OCCO3)nc2c(c1=O)SC(C)C2` (centres undefined), the B-score was 2 (inactive).

On to `O=C1CCCC2=C1C(c1cccs1)n1nc(SCc3ccccc3)nc1N2` (centres undefined), for which the B-score is 0.252 (inactive).

`COc1ccc(NC(=O)Nc2cccc3cccnc23)cc1`: the B-score was -0.391 (inactive).

Turning to `CCOc1cccc(-c2nnc3sc(COc4ccc(OC)cc4)nn23)c1`, the B-score is -0.0728 (inactive).

For the compound `CCOc1cc(-c2noc(CCC(=O)N3CCOCC3)n2)ccc1OC`, the B-score was 13.7 (active).

As for `Cc1c(CN2CCC(C)CC2)c(=O)n(-c2ccccc2)n1C`, the B-score is 0.319 (inactive).

For the compound `CC(=O)NCC(=O)N(C)C(C(=O)Nc1ccc2c(c1)OCCO2)c1ccccc1` (centres undefined), the B-score was 1.86 (inactive).

With `Clc1ccc(Cn2ncc3c(NCc4cccnc4)ncnc32)cc1`, the B-score was -2.9 (active).

Take `CCCS(=O)(=O)N1CCC(C(=O)NCCCN(C)Cc2ccccc2)CC1`: the B-score was -0.981 (inactive).

For the compound `CC(C)(C)c1nc(NCC2CCCO2)c2nnn(Cc3ccccc3)c2n1` (centres undefined), the B-score is 0.157 (inactive).

On to `CCN(CC)CCN1C(=O)C(=O)/C(=C(/O)c2ccc(OC)c(OC)c2)C1c1ccccn1` (centres undefined), for which the B-score is -0.322 (inactive).

In the case of `CCCC(=O)N=c1sc2cccc(F)c2n1C`, the B-score is 0.69 (inactive).

`CCN(Cc1nc2ccccc2c(=O)[nH]1)Cc1cc(=O)oc2cc(C)c(C)cc12`: the B-score was -2.91 (active).

Consider `CCOC(=O)C1CCc2nc3ccccc3c(=O)n21` (centres undefined), for which the B-score was -0.327 (inactive).

`COC(=O)C(C)C1Sc2ccccc2NC1=O` (centres undefined): the B-score was 4.51 (active).

For the compound `COc1ccccc1NC1=NC(c2ccc(Cl)cc2)N=C(N)N1` (centres undefined), the B-score was -3.3 (inactive).

In the case of `Fc1ccc(OCc2nn3c(Cn4nnc5ccccc54)nnc3s2)cc1`, the B-score was -0.628 (inactive).

For the compound `CCOc1ccccc1C1CC(c2ccccc2)Nc2nc(N)nn21` (centres undefined), the B-score was 5.88 (active).

Regarding `CCCc1[nH]nc2c1C(C1CC=CCC1)C(C#N)=C(N)O2` (centres undefined), the B-score is -0.104 (inactive).

As to `CCOC(=O)c1ccn(-c2nc(-c3ccco3)cc(C(F)(F)F)n2)n1`, the B-score was -0.161 (inactive).

`Cc1ccc(-c2cc(C(F)(F)F)n3nc(C(=O)N4CCCC4)cc3n2)cc1`: the B-score was 1.18 (inactive).

Consider `COc1ccc(NC(=O)CN2CCN(S(=O)(=O)c3ccc(F)cc3)CC2)cc1Cl`, for which the B-score was 0.0874 (inactive).

As for `Cc1cc(/C=N/n2cnnc2)c(C)n1-c1cccc(C(=O)O)c1`, the B-score is -0.0541 (inactive).

For the compound `CCc1nnc(NC(=O)C2CCCN2S(=O)(=O)c2ccccc2)s1` (centres undefined), the B-score was -0.0231 (inactive).

For `Nc1c(C(=O)NCc2ccccc2)nnn1Cc1cccc(Cl)c1`, the B-score is 0.392 (inactive).

As for `O=C(NC1CCCCC1)C1CCCN(S(=O)(=O)c2cccs2)C1` (centres undefined), the B-score is 0.0829 (inactive).

Consider `O=C(O)CSCc1nc2ccccc2s1`, for which the B-score is -0.539 (inactive).

Consider `CCCn1c(=NC(C)=O)c(C(=O)OCC)cc2c(=O)n3ccccc3nc21`, for which the B-score was 4.16 (active).

In the case of `CCc1ccc2oc(-c3ccc(N)cc3)nc2c1`, the B-score was -5.51 (active).

For the origin of these results see PubChem BioAssay AID641 (Vanderbilt High Throughput Screening Facility, 2007).
